Measurements published in PubChem BioAssay (NCATS).
“And” between values parts separate entries of the source, which are not always exact repeats. Identical values can stand only once. Results filed as inconclusive are left out. A call without a number means that no potency is given here. A structure can be active in one record and inactive in another. The source made the active and inactive calls. Unless noted, the call rests on the fitted dose curve; in most records, active means well fitted curve in the direction sought with a large enough effect; inconclusive means small, poorly fitted or top-dose-only effect, or another doubt; inactive means no such curve, though single readings can be large; an effect the other way counts as inactive or inconclusive.

How the values were obtained:
[1] = molecular target: Beta-2 adrenergic receptor (Homo sapiens) (UniProt P07550); assay: qHTS validation assay of beta-arrestin-biased ligands of beta2-adrenergic receptor (AID 485366)
Outline: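 Compound series up to 46 microM applied to beta2-AR/beta-arrestin Tango cells, 18 hr, 37 degrees C, 5% CO2. Read-out: tTA-driven luciferase luminescence, converted to %Activity; concentration-response curves assigned curve classes.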

[2] = Quantitative high throughput screen for delayed death inhibitors of the malarial parasite plastid, 96 hour incubation (AID 488745); further: nearly all actives have a fitted effect of over 70% in size; further: potency means the concentration at half of the fitted maximal effect
Outline: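 Readout is firefly luciferase luminescence from an integrated reporter in P. falciparum; lower signal marks inhibited growth. Cultures at 2% hematocrit and 0.1% parasitemia were treated with compound across two generations (96 h, 37 C, 5% CO2).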

[3] = Quantitative high throughput screen for delayed death inhibitors of the malarial parasite plastid, 48 hour incubation (AID 488752); further: nearly all actives have a fitted effect of over 65% in size; further: potency means the concentration at half of the fitted maximal effect
Outline: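 First, compound was pinned into RPMI 1640 medium containing 0.5% Albumax. Next, reporter-parasite-infected erythrocytes were added to 2% hematocrit and 0.1% parasitemia. After 48 h at 37 C under 5% CO2, luciferase detection reagent was added and luminescence read.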

[4] = molecular target: Thioredoxin reductase 1, cytoplasmic (Rattus norvegicus) (UniProt O89049); assay: qHTS Assay for Substrates of Mammalian Selenoprotein Thioredoxin Reductase 1 (TrxR1) (AID 488772);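 further: series mostly up to about 57 µM; a drop in NADPH fluorescence below the no-compound background marks a TrxR1 substrate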
Outline: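 In this dual-purpose format, potential substrates are identified from the first fluorescence read after selenite addition, not from the 8-minute delta. Rat enzyme is preincubated with NADPH and then with compound at ~22 deg C.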

[5] = molecular target: Thioredoxin reductase 1, cytoplasmic (Rattus norvegicus) (UniProt O89049); assay: qHTS Assay for Inhibitors of Mammalian Selenoprotein Thioredoxin Reductase 1 (TrxR1) (AID 488773); conditions: Potency: inhibition;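 further: drop in NADPH fluorescence over an 8 min run after selenite addition; series mostly up to about 57 µM; nearly all actives have a fitted effect of over 40% in size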
Outline: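 Inhibition is scored from the loss of NADPH fluorescence between first and last reads of an 8-min kinetic run. Selenite (400 uM) was the substrate, added after 15 min compound preincubation at room temperature.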

[6] = molecular target: M-phase phosphoprotein 8 (Homo sapiens) (UniProt Q99549); assay: qHTS Validation Assay for Inhibitors for MPP8 Chromodomain Interactions with Methylated Histone Tails (AID 488949); further: nearly all actives have a fitted effect of over 55% in size; further: potency means the concentration at half of the fitted maximal effect
Outline: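 Disruption of the preformed MPP8–trimethyl-H3K9 peptide complex (both 50 nM, 30 min, RT) is measured after 30 min compound exposure, using AlphaScreen proximity beads; aurintricarboxylic acid titration serves as plate control.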

[7] = molecular target: Chromobox protein homolog 1 (Homo sapiens) (UniProt P83916); assay: qHTS Validation Assay for Inhibitors of HP1-beta Chromodomain Interactions with Methylated Histone Tails (AID 488953); further: nearly all actives have a fitted effect of over 50% in size; further: potency means the concentration at half of the fitted maximal effect
Outline: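 Disruption of preformed HP1-beta:H3K9me3 peptide complexes (both 50 nM, PBS pH 7.4 with 0.01% Tween-20) is measured by AlphaScreen after 30 min compound exposure at room temperature, using streptavidin donor and nickel chelate acceptor beads at 10 ug/mL final.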

[8] = molecular target: Methanococcus maripaludis chaperonin (MmCpn) (UniProt Q6LX38); assay: High-Throughput Screening for Modulators of Cytosolic Chaperonin Activity: MmCpn Primary Screen (AID 488978);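 further: 50 nM MmCpn enzyme hydrolysing 30 µM ATP at 37 °C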
Outline: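 Measures ATPase turnover of the M. maripaludis chaperonin (50 nM final) against 30 uM ATP over 10 min at 37C, with compound added 5 min beforehand at room temperature. ADP is quantified by HTRF immunodetection.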

[9] = molecular target: Transient receptor potential cation channel subfamily V member 1 (Homo sapiens) (UniProt Q8NER1); assay: HTS Assay for Compounds that Act as Enhancers of the Vanilloid Receptor 1 (AID 488979)
Outline: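 Calcium influx kinetics via Fluo-8 (480/520 nm) in TRPV1-expressing cells, 2000/well cultured overnight at 35.5C. Compound-alone read 3 min (agonist phase), followed by EC20 capsaicin challenge for 2 min (enhancer phase).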

[10] = molecular target: Thyrotropin receptor (Homo sapiens) (UniProt P16473); assay: qHTS Assay for Antagonists of the Thyroid Stimulating Hormone Receptor (AID 488980); further: series mostly up to about 58 µM
Outline: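 Cells expressing human TSHR (HEK293) are dispensed in HBSS/HEPES containing 70 uM RO 20-1724, compound is added, then TSH at EC80 (4 nM final). Antibody in lysis buffer follows, 30 minutes at room temperature before HTRF detection.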

[11] = molecular target: D(1A) dopamine receptor (Homo sapiens) (UniProt P21728); assay: HTS Assay for Allosteric Agonists of the Human D1 Dopamine Receptor: Primary Screen for Agonists (AID 488981)
Outline: (§1)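 Calcium flux in an inducible, force-coupled HEK293 Trex D1 line (overnight at 30 C): agonist mode is the 180 s kinetic read after compound; potentiator mode is the following 180 s read after dopamine at EC20.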

[12] = molecular target: D(1A) dopamine receptor (Homo sapiens) (UniProt P21728); assay: HTS Assay for Allosteric Agonists of the Human D1 Dopamine Receptor: Primary Screen for Potentiators (AID 488982)
Outline: as §1

[13] = molecular target: D(1A) dopamine receptor (Homo sapiens) (UniProt P21728); assay: HTS Assay for Allosteric Agonists of the Human D1 Dopamine Receptor: Primary Screen for Antagonists (AID 488983);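 further: calcium flux response to an EC80 dopamine challenge measured with no-wash dye; nearly all actives have a fitted effect of over 65% in size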; further: potency means the concentration at half of the fitted maximal effect
Outline: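 Kinetic fluorescence at 1 cycle/sec tracked intracellular calcium in force-coupled, tetracycline-inducible HEK293 T-REx D1 cells. Loss of response to an EC80 dopamine dose, given 180 s after compound, marked antagonists.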

[14] = molecular target: ATP-dependent 6-phosphofructokinase (Trypanosoma brucei brucei) (UniProt O15648); assay: qHTS Assay to Find Inhibitors of T. brucei phosphofructokinase: hit validation (AID 492961);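 further: luminescence reports ADP formed as PFK phosphorylates fructose-6-phosphate with ATP; series mostly up to about 51 µM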
Outline: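 Measures ADP output of PFK (1.25 nM) at 0.1 mM ATP, 0.5 mM F6P, pH 8.0 TEA buffer with 5 mM MgCl2. No-enzyme wells define full inhibition; uninhibited enzyme wells define zero.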

[15] = molecular target: ATPase family AAA domain-containing protein 5 (Homo sapiens) (UniProt Q96QE3); assay: Validation screen for small molecules that inhibit ELG1-dependent DNA repair in human embryonic kidney (HEK293T) cells expressing luciferase-tagged ELG1 (AID 493107); further: nearly all actives have a fitted effect of over 70% in size; further: potency means the concentration at half of the fitted maximal effect
Outline: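 Cells are dispensed in 1536-well format, then 5-fluorouridine and compound are pinned in. After a 16 hr incubation at 37 °C and 5% CO2, ONE-Glo is added and luciferase measured on a CCD imager.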

[16] = molecular target: Flap endonuclease 1 (Homo sapiens) (UniProt P39748); assay: qHTS Validation Assay for the Inhibitors of Human Flap endonuclease 1 (FEN1) (AID 488816); further: potency means the concentration at half of the fitted maximal effect
Outline: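 qHTS format: compounds and 10 nM FEN1 incubated 15 min at room temperature before adding 50 nM substrate. Cleavage followed by reads at 0 and 15 min; normalized data fitted to a four-parameter Hill curve.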

[17] = Validation screen for small molecules that induce genotoxicity in human embryonic kidney (HEK293T) cells expressing luciferase-tagged ELG1 (AID 493106)
Outline: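 Cells were dispensed at 2,000 per well, then 23 nL compound or DMSO was pinned in. After 16 hr at 37 °C and 5% CO2, ONE-Glo reagent was added. Luciferase activity was measured following 30 min at room temperature.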

[18] = molecular target: Thyrotropin-releasing hormone receptor (Homo sapiens) (UniProt P34981); assay: qHTS for Small Molecule Agonists and Allosteric Enhancers of Human TRH Receptor: Validation Screen for Agonists (AID 493127;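 active means calcium activation more than 3 SD above the typical response in the agonist read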;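 further: intracellular calcium rise by fluo-8 fluorescence before TRH EC20 addition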); conditions: TRH receptor agonist cell assay; at 2 µM; stronger effect = higher value
Outline: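 Compounds are added by online pintool to dye-loaded TRHR cells while fluorescence is recorded every second. A rise in calcium signal during the agonist read marks activation; a later 10 nM TRH addition (EC20) serves the separate enhancer mode.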

Sequence of Transient receptor potential cation channel subfamily V member 1 (Homo sapiens) (Q8NER1 whole entry, looked up): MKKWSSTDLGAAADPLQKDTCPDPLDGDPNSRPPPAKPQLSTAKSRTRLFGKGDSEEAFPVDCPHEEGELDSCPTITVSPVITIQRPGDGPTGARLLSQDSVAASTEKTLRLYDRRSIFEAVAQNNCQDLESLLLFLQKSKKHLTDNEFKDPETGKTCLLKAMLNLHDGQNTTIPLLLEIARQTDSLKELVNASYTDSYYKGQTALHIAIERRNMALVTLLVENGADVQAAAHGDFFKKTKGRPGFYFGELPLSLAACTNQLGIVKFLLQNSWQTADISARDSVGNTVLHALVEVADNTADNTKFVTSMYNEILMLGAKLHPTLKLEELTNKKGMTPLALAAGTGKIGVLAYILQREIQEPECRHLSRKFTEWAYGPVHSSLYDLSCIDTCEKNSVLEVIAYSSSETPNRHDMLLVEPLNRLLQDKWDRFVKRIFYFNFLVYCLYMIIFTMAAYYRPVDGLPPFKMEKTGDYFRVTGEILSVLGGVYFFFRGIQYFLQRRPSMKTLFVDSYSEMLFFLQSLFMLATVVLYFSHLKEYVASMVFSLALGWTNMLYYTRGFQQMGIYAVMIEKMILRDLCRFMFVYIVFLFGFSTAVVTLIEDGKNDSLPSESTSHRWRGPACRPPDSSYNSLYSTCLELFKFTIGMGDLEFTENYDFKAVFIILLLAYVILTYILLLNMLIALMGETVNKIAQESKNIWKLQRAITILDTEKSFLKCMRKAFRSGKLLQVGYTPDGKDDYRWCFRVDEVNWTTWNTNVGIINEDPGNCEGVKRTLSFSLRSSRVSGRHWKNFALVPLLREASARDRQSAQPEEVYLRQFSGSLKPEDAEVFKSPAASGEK
Sequence of Thyrotropin-releasing hormone receptor (Homo sapiens) (P34981 whole entry, looked up): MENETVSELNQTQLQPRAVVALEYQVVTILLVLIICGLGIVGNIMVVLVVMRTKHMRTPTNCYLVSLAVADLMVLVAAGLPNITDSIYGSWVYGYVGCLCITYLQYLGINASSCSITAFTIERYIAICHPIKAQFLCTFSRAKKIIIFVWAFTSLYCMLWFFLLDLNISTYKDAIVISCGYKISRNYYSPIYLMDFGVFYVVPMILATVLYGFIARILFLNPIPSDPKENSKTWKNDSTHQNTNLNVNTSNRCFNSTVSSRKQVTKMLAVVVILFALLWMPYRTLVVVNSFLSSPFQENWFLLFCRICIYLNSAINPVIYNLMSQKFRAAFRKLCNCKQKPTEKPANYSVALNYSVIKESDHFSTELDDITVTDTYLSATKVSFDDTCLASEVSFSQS
Sequence of Chromobox protein homolog 1 (Homo sapiens) (P83916 whole entry, looked up): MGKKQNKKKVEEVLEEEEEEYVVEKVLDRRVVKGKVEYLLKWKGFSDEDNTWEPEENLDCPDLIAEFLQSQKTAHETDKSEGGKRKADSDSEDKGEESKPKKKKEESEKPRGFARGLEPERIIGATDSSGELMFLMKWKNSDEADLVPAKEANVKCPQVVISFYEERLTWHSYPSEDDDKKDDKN
Sequence of ATPase family AAA domain-containing protein 5 (Homo sapiens) (Q96QE3 whole entry, looked up, the tested form may be a part): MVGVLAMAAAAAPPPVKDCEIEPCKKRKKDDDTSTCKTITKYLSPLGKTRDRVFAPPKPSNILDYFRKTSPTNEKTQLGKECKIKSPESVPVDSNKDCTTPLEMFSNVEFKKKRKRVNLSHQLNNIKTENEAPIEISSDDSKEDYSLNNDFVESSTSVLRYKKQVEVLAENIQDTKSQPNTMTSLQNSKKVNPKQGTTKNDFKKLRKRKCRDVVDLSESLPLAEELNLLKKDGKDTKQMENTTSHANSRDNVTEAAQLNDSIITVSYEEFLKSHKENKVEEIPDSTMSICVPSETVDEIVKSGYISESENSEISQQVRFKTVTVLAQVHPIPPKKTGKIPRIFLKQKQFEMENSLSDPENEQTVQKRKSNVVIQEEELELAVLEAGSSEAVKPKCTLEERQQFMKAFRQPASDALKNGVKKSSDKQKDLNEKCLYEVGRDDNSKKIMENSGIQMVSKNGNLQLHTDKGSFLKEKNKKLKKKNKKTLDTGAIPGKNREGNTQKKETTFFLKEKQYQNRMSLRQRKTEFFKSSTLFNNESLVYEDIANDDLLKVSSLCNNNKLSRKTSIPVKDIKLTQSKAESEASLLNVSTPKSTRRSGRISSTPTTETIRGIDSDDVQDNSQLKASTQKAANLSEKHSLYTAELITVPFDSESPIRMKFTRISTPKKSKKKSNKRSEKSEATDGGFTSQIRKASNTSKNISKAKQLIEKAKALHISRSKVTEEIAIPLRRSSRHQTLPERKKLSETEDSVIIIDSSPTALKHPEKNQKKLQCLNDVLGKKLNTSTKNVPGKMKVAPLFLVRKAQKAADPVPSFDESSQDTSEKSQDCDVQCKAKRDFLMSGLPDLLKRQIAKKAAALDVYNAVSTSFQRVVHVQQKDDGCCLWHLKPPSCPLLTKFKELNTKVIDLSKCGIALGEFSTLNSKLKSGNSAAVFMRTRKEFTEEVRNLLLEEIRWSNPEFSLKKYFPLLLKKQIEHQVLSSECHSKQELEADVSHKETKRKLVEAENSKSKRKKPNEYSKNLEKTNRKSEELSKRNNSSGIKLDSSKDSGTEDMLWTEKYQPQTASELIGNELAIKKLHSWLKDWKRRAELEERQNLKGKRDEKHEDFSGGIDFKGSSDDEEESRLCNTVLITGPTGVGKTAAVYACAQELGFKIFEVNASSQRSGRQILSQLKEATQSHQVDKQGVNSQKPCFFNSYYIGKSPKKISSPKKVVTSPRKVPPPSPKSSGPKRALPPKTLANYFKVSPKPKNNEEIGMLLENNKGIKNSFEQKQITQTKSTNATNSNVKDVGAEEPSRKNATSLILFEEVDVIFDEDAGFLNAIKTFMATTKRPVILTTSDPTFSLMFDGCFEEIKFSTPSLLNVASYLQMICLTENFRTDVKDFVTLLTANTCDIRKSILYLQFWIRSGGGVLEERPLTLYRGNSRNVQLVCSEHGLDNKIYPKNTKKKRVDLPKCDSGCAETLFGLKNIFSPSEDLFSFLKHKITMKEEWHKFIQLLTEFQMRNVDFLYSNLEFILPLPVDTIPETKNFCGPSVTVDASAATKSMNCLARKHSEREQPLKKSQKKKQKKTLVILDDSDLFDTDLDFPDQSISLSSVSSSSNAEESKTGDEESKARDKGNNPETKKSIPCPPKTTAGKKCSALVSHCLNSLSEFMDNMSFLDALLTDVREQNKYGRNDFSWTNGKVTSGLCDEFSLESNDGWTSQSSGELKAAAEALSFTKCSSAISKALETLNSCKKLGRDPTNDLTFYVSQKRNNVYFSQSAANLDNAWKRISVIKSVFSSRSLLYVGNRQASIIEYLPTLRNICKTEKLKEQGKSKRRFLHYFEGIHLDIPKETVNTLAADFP
Sequence of Beta-2 adrenergic receptor (Homo sapiens) (P07550 whole entry, looked up): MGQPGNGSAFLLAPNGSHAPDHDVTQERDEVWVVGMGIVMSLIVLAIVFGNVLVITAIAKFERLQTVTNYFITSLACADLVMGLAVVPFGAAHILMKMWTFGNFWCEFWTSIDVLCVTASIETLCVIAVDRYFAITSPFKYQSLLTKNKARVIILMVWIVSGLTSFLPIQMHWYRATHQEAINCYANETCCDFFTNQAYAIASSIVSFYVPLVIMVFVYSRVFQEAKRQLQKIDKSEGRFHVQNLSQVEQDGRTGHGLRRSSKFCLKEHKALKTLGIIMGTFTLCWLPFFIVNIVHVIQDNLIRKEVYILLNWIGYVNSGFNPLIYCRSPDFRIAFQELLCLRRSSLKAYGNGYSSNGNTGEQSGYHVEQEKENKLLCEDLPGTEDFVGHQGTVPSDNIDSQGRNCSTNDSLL
Sequence of Thioredoxin reductase 1, cytoplasmic (Rattus norvegicus) (O89049 whole entry, looked up): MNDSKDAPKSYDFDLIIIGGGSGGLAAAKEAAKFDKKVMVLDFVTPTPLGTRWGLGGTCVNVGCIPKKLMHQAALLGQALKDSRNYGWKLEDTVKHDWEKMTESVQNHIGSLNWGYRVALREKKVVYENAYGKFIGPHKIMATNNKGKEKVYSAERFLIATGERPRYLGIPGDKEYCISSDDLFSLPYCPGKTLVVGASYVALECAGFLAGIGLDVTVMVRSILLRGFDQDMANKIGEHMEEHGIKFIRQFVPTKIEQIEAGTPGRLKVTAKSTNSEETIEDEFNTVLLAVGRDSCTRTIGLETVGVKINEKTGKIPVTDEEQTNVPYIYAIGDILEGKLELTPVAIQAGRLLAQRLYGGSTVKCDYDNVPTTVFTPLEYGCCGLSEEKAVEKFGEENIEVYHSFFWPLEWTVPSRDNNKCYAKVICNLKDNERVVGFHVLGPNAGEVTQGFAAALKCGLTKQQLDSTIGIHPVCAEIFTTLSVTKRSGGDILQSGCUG
Sequence of Flap endonuclease 1 (Homo sapiens) (P39748 whole entry, looked up): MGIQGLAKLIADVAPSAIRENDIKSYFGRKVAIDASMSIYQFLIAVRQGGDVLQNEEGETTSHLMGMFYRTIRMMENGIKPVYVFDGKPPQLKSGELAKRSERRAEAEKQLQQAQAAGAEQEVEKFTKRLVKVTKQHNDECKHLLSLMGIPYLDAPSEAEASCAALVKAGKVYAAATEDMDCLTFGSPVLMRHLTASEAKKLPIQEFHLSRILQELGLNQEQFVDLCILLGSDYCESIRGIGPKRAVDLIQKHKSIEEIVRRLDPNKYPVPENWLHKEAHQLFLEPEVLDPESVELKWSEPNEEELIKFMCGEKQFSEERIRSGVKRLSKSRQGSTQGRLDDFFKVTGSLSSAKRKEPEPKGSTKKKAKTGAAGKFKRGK
Sequence of D(1A) dopamine receptor (Homo sapiens) (P21728 whole entry, looked up): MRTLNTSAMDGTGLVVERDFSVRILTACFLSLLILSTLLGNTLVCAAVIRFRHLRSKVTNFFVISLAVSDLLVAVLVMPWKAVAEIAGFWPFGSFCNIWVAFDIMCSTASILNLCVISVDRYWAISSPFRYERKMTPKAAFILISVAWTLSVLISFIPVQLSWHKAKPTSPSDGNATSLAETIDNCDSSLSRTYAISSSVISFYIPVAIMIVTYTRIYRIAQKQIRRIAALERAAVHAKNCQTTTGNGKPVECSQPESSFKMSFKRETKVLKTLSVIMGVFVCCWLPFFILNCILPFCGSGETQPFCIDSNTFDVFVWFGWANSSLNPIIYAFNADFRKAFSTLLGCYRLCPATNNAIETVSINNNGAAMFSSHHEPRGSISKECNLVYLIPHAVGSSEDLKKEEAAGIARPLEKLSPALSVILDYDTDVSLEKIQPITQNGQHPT

Structure (SMILES) | outcome [1] | Potency [2] | Potency [3] | outcome [4] | Potency [5] | Potency [6] | Potency [7] | outcome [8] | outcome [9] | outcome [10] | Potency [11] | Potency [12] | Potency [13] | outcome [14] | Potency [15] | Potency [16] | Potency [17] | activation [18]
c1ccc(C2CN3CCSC3=N2)cc1 (stereo unspecified) | inactive | inactive | inactive | inactive | inactive | inactive | inactive | inactive | inactive | inactive | inactive | inactive | inactive | inactive | inactive | – | – | –
Nc1ccc(-c2nc3ccc(-c4nc5ccc(N)cc5[nH]4)cc3[nH]2)cc1 | inactive | 0.262 µM (active) | 0.415 µM (active) | inactive | inactive | 44.7 µM (active) and 26.7 µM (active) | 39.8 µM (active) | – | inactive | inactive | inactive | inactive | – | – | inactive | 21.2 µM (active) | inactive | 1% (inactive)
NC(C(=O)N[C@@H]1C(=O)N2C(C(=O)O)=C(Cl)CS[C@H]12)c1ccccc1 (stereo partly specified) | inactive | inactive | inactive | inactive | inactive | inactive | – | inactive | inactive | inactive | inactive | – | inactive | – | inactive | inactive | inactive | 0.938% (inactive)
CCCCCCCCCC[Si](C)(C)CCC(=O)NC(Cc1ccc(C)cc1)c1ccccc1 (stereo unspecified) | inactive | inactive | inactive | inactive | inactive | inactive | inactive | inactive | inactive | inactive | inactive | inactive | – | – | inactive | inactive | – | 0.812% (inactive)
Cc1cc2c(cc1Cl)N(C(=O)Nc1ccnc3ccccc13)CC2 | inactive | inactive | inactive | inactive | inactive | inactive | inactive | – | inactive | inactive | inactive | – | inactive | – | inactive | inactive | inactive | –
O=c1[nH]ccc2c(O)cccc12 | inactive | inactive | inactive | inactive | inactive | inactive | inactive | inactive | – | inactive | inactive | inactive | inactive | – | inactive | inactive | inactive | –
Nc1ncnc2c1ncn2C1CCCC1 | inactive | inactive | inactive | inactive | inactive | inactive | inactive | inactive | – | inactive | inactive | – | inactive | – | inactive | inactive | – | 1.12% (inactive)
CN(C)C(=O)/N=N/C(=O)N(C)C | inactive | inactive | inactive | inactive | inactive | 31.6 µM (active) and inactive | 20 µM (active) | inactive | – | inactive | inactive | inactive | inactive | – | inactive | inactive | inactive | –
c1ccc2nc(C3=NCCN3)ccc2c1 | inactive | inactive | inactive | inactive | inactive | inactive | inactive | inactive | inactive | inactive | inactive | inactive | inactive | – | inactive | – | inactive | –
COc1ccc(NC(=O)c2ccc(-c3ccc(-c4noc(C)n4)cc3C)cc2)cc1N1CCN(C)CC1 | inactive | 4.65 µM (active) | 3.7 µM (active) | inactive | inactive | 15.8 µM (active) | 31.6 µM (active) | inactive | – | inactive | inactive | inactive | 20 µM (active) | – | 20.6 µM (active) | inactive | inactive | 2.25% (inactive)
O=c1[nH]c2cc(Cl)ccc2c(O)c1-c1ccc(Oc2ccccc2)cc1 | inactive | inactive | inactive | inactive | inactive | inactive | inactive | inactive | inactive | inactive | inactive | – | – | – | inactive | inactive | inactive | 0.5% (inactive)
O=C(c1ccc2c(c1)OCCO2)N1CCCCC1 | inactive | inactive | inactive | inactive | inactive | inactive | inactive | inactive | – | inactive | inactive | inactive | – | – | – | inactive | inactive | -0.312% (inactive)
CC1CNCCN1S(=O)(=O)c1cccc2cnccc12 (stereo unspecified) | inactive | inactive | inactive | inactive | inactive | inactive | inactive | inactive | inactive | inactive | inactive | – | inactive | – | 8.2 µM (active) | inactive | – | 1.25% (inactive)
OCC1NCC(O)C(O)C1O (stereo unspecified) | inactive | inactive | inactive | inactive | inactive | inactive | inactive | inactive | – | inactive | inactive | inactive | inactive | – | inactive | inactive | inactive | 0.938% (inactive)
O=C(O)c1cc2cc(F)ccc2[nH]1 | inactive | inactive | inactive | inactive | inactive | inactive | inactive | inactive | inactive | inactive | inactive | inactive | inactive | – | inactive | – | inactive | –
NC(Cc1cccc(-c2ccccc2CP(=O)(O)O)c1)C(=O)O (stereo unspecified) | inactive | inactive | inactive | inactive | inactive | inactive | inactive | inactive | inactive | inactive | inactive | – | inactive | – | inactive | inactive | inactive | 1.31% (inactive)
[N-]=[N+]=Nc1ccc(C(=O)CSC[C@H](NC(=O)CC[C@H](N)C(=O)O)C(=O)NCC(=O)O)cc1 | inactive | inactive | inactive | inactive | inactive | 35.5 µM (active) and inactive | 39.8 µM (active) | inactive | inactive | inactive | inactive | – | inactive | – | inactive | inactive | inactive | 1.12% (inactive)
